Compound activity as filed in PubChem.
Hits are enriched below; roughly 21% of the tested compounds scored in any of these assays.
Pf growth 48h = P. falciparum growth inhibition at 48 hours (one generation); P. falciparum luciferase growth in erythrocytes, 48 h; Potency, µM (highest dose often 28.7 µM), for the others: top-dose activity change, negative = inhibition, most hits filed as inhibitors; 310,000 tested, 5.9% active; active = well fitted inhibition curve with a large enough effect; inconclusive = small, poorly fitted or top-dose-only effect, or another doubt; inactive = no such curve, though single readings can be large or run the other way; note: potency is the fitted concentration of half-maximal effect; % is set by controls: 0 for no effect and ±100 for the full control effect
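Luciferase-expressing parasites in RBCs, 2% Hct / 0.1% parasitemia final; RPMI 1640 + 0.5% Albumax; 37 C, 5% CO2, one generation; luminescence read-out, lower signal = inhibition.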
Shiga toxin inh = blocks Shiga toxin action in Vero cells. Vero cells, Shiga toxin protein synthesis inhibition reporter. inhibition, % at 38.7 µM. 290,000 tested, 9.2% active. AID 2315; in the data active = inhibition mostly above about 28%, no sharp cut-off; inactive = mostly below about 43%; note: 0% is about no effect
SARS PLP yeast = inhibitors of SARS-CoV papain-like protease in yeast. AID 485353. 330,000 tested, 0.19% active. S. cerevisiae expressing SARS-CoV PLpro, growth rescue. Potency, µM (series often up to 32.9 µM), without a hit: at the highest dose activity, positive = growth rescue, actives largely listed as activators; note: potency is the fitted concentration of half-maximal effect; 0% is about no effect; nearly all actives have a fitted effect of over 55% in size
NS1 inh = blocks influenza NS1 protein function; Potency, µM (highest dose often 46.1 µM), for inactives: at the highest dose activity, positive = more growth; 270,000 tested, 0.4% active; AID 2326; note: potency is the fitted concentration of half-maximal effect; actives are rising curves; nearly all actives have a fitted effect of over 50% in size
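Growth recovery, yeast-based: influenza A NS1 expressed in S. cerevisiae causes slow growth, and suppressors are detected by OD600. The parent strain without NS1 is used as positive control.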
Pf growth 96h = P. falciparum growth inhibition at 96 hour, primary screen for plastid delayed-death inhibitors. P. falciparum luciferase reporter growth, 96 h. Potency, µM (highest dose often 28.7 µM), inactives show at the highest dose activity change, negative = inhibition, usual class: inhibitors. 320,000 tested, 6.9% active. AID 504834; active = well fitted inhibition curve with a large enough effect; inconclusive = small, poorly fitted or top-dose-only effect, or another doubt; inactive = no such curve, though single readings can be large or run the other way; note: potency is the fitted concentration of half-maximal effect; % is set by controls: 0 for no effect and ±100 for the full control effect
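Plates of compound plus infected erythrocytes (2% hematocrit, 0.05% parasitemia final) incubate 96 hours, 37 C, 5% CO2. Detection reagent added; reduced luminescence from the parasites' luciferase reporter flags inhibition.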
Cycloheximide cs = affects cycloheximide protein synthesis inhibition readout, counter-screen. cell reporter, cycloheximide protein synthesis inhibition counterscreen. max response, %. 300,000 tested, 12% active. AID 2314; in the data active = max response mostly above about 13%, no sharp cut-off; inactive = mostly below about 14%; note: read at 38.3 µM for the half of the compounds with a filed dose; 0% is about no effect
* = called active by the depositor; i = inactive; ? = inconclusive; . = no result given; ! = not confirmed by another sample. Unless noted, calls come from the whole dose curve.

SMILES	Pf growth 48h	Shiga toxin inh	SARS PLP yeast	NS1 inh	Pf growth 96h	Cycloheximide cs
CCCn1cc(NC(=O)C2CC(c3cccc(Br)c3)=NO2)cn1 (stereo not drawn)	?	-9	2%	-10%	.	2
CCC(Oc1ccccc1)C(=O)N1CCN(S(=O)(=O)c2ccccc2)CC1 (stereo not drawn)	?	.	2%	.	-16%	.
O=c1cc(-c2ccccc2)oc2ccc(O)cc12	83%	64*	-2%	-37%	89%	32*
Cc1ccc(S(=O)(=O)NC(C)(C)CN2CCc3ccccc3C2)cc1	-2%	-18	-2%	-1%	4%	-4
Cc1c(S(=O)(=O)NC2CCCCCC2)c(=O)n(C)c(=O)n1C	2%	.	2%	.	4%	.
CC(C)(C)OC(=O)CNC(=O)c1[nH]cnc1C(=O)NCCCCCNC(=O)OC(C)(C)C	-26%	1	3%	-5%	-11%	0
Cc1cccc(C(=O)Nc2cccc(-c3ccc4nncn4n3)c2)c1	8%	-6	-3%	.	0%	4
CCCCn1c(NC(=O)c2ccc(Br)o2)c(C(=O)OCC)c2nc3ccccc3nc21	?	7	4%	23%	-101%	4
CCCCN1C(=O)C(NC(=O)CC(C)C)(C(F)(F)F)C2=C1CC(C)(C)CC2=O (stereo not drawn)	9%	-5	-3%	16%	-4%	-3
CC(C)Sc1nc2ccccc2n2cnnc12	12%	-7	-7%	-22%	?	12
O=C(O)C(=O)/C(=C\c1cccc(Cl)c1)c1ccc2ccccc2n1	275%	110*	-5%	5%	196%	93*
Cc1ccc(/C(N)=N/OC(=O)CSc2ccccc2)cc1	i	79*	-2%	-5%	20%	60*
O=C(CCCc1ccccc1)Nc1cccc(C(=O)O)c1	176%	122*	0%	8%	?	60*
O=C(CCc1nc2ccccc2c(=O)[nH]1)Nc1cc(Cl)ccc1N1CCCC1	18%	.	0%	.	?	.
Cc1ccccc1O	.	.	2%	.	.	.
O=C(NCc1ccccn1)c1ccc(N2CCCC2=O)cc1	71%	27	-2%	2%	14%	23*
Cc1ccc2c(CN3C(=O)NC4(CCCCC4)C3=O)cc(=O)oc2c1C	0%	20	1%	-16%	0.13µM*	3
COc1ccc(C2C=C(c3ccccc3)Nc3ncnn32)cc1 (stereo not drawn)	?	9	-3%	-18%	19%	2
Cc1nc(-c2ccccc2)nc(-c2ccccc2)n1	9%	.	0%	.	60%	.
COc1cc(=O)[nH]c(SC(C)C(=O)Nc2cc(C)on2)n1 (stereo not drawn)	17%	-19	-2%	4%	18%	-4
Cc1ccc(C2(O)CC(C)N(C)CC2C)cc1 (stereo not drawn)	4%	-8	4%	6%	?	14
NC(=O)c1ccc(NC(=O)CSC(=O)c2ccccc2)cc1	.	.	0%	.	.	.
COc1ccc(NC(=O)COC(=O)Cc2c(F)cccc2Cl)cc1	-9%	33*	-2%	.	13%	45*
CCc1cccc(C)c1NC(=S)NCC1CCN(c2ccc(OC)cc2)C1 (stereo not drawn)	3.3µM*	9	-2%	.	-4%	-6
CC(=O)c1ccc(S(=O)(=O)NCCC(=O)OCC(=O)N2CCCC2=O)cc1	39%	.	4%	.	20%	.
SMILES	Pf growth 48h	Shiga toxin inh	SARS PLP yeast	NS1 inh	Pf growth 96h	Cycloheximide cs
CCc1ccc2[nH]c(C(=O)Nc3ccc4c(c3)OCO4)cc2c1	?	47	-1%	15%	-11%	19*
CC(=O)Nc1ccc2c(c1)ncn2C	30%	-4	25%	11%	-20%	-2
CCn1c(SCC(=O)c2ccccc2)nc2sc3c(c2c1=O)CCN(C)C3	?	70*	1%	6%	2.9µM*	12*
CC(C)C[C@H](NC(=O)c1nc[nH]c1C(=O)N[C@@H](CCCCNC(=O)OC(C)(C)C)C(=O)OC(C)(C)C)C(=O)OC(C)(C)C	3.7µM*	-3	-1%	-9%	2.1µM*	-2
CCN1CCN(S(=O)(=O)c2ccc(C(C)(C)C)cc2)CC1	76%	-11	-3%	-6%	?	-1
O=C(O)CC1(CC(=O)Nc2cc(C(F)(F)F)cc(C(F)(F)F)c2)CCCCC1	-2%	-2	-8%	2%	32%	-1
O=C(CCC(=O)N1CCOc2ccc(Cl)cc21)NCc1ccccc1	-14%	-2	1%	-2%	12µM*	-3
CCc1ccc(NC(=O)CCNS(=O)(=O)c2cccc3nsnc23)cc1	-2%	-18	-6%	-4%	.	-2
CCCCC#Cc1cncc(C(=O)N/N=C/c2cccc(OC)c2)c1	?	-8	-1%	-44%	28%	-1
C#CCOCCOCCOCCNc1nc(N2CCN(C(=O)[C@H](C)n3cc(CCCN=C(N)N)nn3)CC2)nc(N2CCN(C(=O)[C@H](C)n3cc(CCCN=C(N)N)nn3)CC2)n1	?	-6	6%	-1%	0.74µM*	-3
O=C(NC1CCN(Cc2ccccc2)CC1)c1cccc(S(=O)(=O)Nc2ccc(Br)cc2)c1	12µM*	.	3%	.	?	.
COc1ccc(S(=O)(=O)NNC(=O)C2COc3ccccc3O2)cc1[N+](=O)[O-] (stereo not drawn)	-3%	.	4%	.	-16%	.
O=c1cc(-c2ccccc2)[nH]c2ccccc12	1.5µM*	7	-12%	-67%	2%	-3
COc1ccc(/C=C/C(=O)O/N=C(\N)c2ccccn2)cc1OC	.	.	-3%	.	.	.
O=C(Nc1ccc2c(c1)OCO2)Nc1ccc2c(c1)OCO2	63%	75*	0%	7%	48%	29*
NC(=O)CSc1nnnn1-c1ccc2c(c1)OCCO2	6%	12	2%	24%	6%	-1
COc1ccccc1/C=C/C(=O)OCC(=O)NC1CCS(=O)(=O)C1 (stereo not drawn)	.	.	-2%	.	.	.
CCN(Cc1cc(=O)oc2cc(C)ccc12)c1ccccc1	?	3	14%	14%	?	11
CC1CC(=O)c2cnc(NCC3CCCO3)nc2C1 (stereo not drawn)	28%	29	-2%	1%	9.3µM*	8
CN(C)[C@H]1C(=O)C(C(N)=O)=C(O)[C@]2(O)C(=O)C3=C(O)c4c(O)cccc4[C@@](C)(O)[C@H]3C[C@@H]12	5.7µM*	.	.	.	0.72µM*	.
Cc1cccc(-c2nsc(SCC(=O)NCC3CCCO3)n2)c1 (stereo not drawn)	45%	91*	-1%	.	70%	44*
CC(=O)COc1ccc2c(C)c(C)c(=O)oc2c1	0%	79*	4%	-64%	?	52*
COC(=O)C(c1ccccc1)N(Cc1cccc(CN(C(C(=O)OC)c2ccccc2)S(C)(=O)=O)c1)S(C)(=O)=O (stereo not drawn)	8.3µM*	-5	9%	17%	10µM*	-3
